Experimental data from the supplement of paper PMC6555819.

Columns and labels:
Test in all cases: PBM binding z-score (relative to random genomic background probes); higher = stronger binding; sequences stand for … in GC…GCGATTGACAGCGTAGAATGAAGG
[1] = system: FXR:RXRa (NR concentration 270 nM, RXRa partner concentration 90 nM)
Method in brief: (§1)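 Scanned fluorescence from custom Agilent 4×180K protein-binding microarrays was regression-normalized. Binding z-scores use random background probes as reference. Ligand-free nuclear receptor dimers were incubated on the arrays for 1 h and detected with antibodies against each partner (one per run).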

[2] = system: LXRa:RXRa (NR concentration 270 nM, RXRa partner concentration 90 nM)
Method in brief: as §1

[3] = system: LXRa homodimer (NR concentration 270 nM)
Method in brief: as §1

[4] = system: LXRb:RXRa (NR concentration 270 nM, RXRa partner concentration 90 nM)
Method in brief: as §1

[5] = system: LXRb homodimer (NR concentration 270 nM)
Method in brief: as §1

[6] = system: PPARa:RXRa (NR concentration 270 nM, RXRa partner concentration 90 nM)
Method in brief: as §1

[7] = system: PPARg:RXRa (NR concentration 180 nM, RXRa partner concentration 90 nM)
Method in brief: as §1

[8] = system: PPARg:RXRa 270nM:90nM, anti-RXR (NR concentration 270 nM, RXRa partner concentration 90 nM)
Method in brief: as §1

[9] = system: PPARg:RXRa 30nM:10nM, anti-RXR (NR concentration 30 nM, RXRa partner concentration 10 nM)
Method in brief: as §1

[10] = system: PPARg:RXRa 90nM:30nM, anti-RXR (NR concentration 90 nM, RXRa partner concentration 30 nM)
Method in brief: as §1

[11] = system: PPARg:RXRa DBDmut IVT, anti-RXR (DBD mutation: RXRa K156A/R161A, NR concentration 270 nM, RXRa partner concentration 90 nM)
Method in brief: as §1

[12] = system: PPARg:RXRa IVT, anti-PPARg (NR concentration 270 nM, RXRa partner concentration 90 nM)
Method in brief: as §1

[13] = system: PPARg DBDmut:RXRa IVT, anti-PPARg (DBD mutation: PPARg1 K132A/R137A, NR concentration 270 nM, RXRa partner concentration 90 nM)
Method in brief: as §1

[14] = system: PPARg DBDmut IVT, anti-PPARg (DBD mutation: PPARg1 K132A/R137A, NR concentration 270 nM)
Method in brief: as §1

[15] = system: PPARg homodimer (NR concentration 180 nM)
Method in brief: as §1

[16] = system: PXR:RXRa (NR concentration 270 nM, RXRa partner concentration 90 nM)
Method in brief: as §1

[17] = system: PXR homodimer (NR concentration 270 nM)
Method in brief: as §1

[18] = system: RARa:RXR (NR concentration 270 nM, RXRa partner concentration 90 nM)
Method in brief: as §1

[19] = system: RARa homodimer (NR concentration 270 nM)
Method in brief: as §1

[20] = system: RARb:RXRa (NR concentration 270 nM, RXRa partner concentration 90 nM)
Method in brief: as §1

Row | Sequence | PBM binding z-score [1] | PBM binding z-score [2] | PBM binding z-score [3] | PBM binding z-score [4] | PBM binding z-score [5] | PBM binding z-score [6] | PBM binding z-score [7] | PBM binding z-score [8] | PBM binding z-score [9] | PBM binding z-score [10] | PBM binding z-score [11] | PBM binding z-score [12] | PBM binding z-score [13] | PBM binding z-score [14] | PBM binding z-score [15] | PBM binding z-score [16] | PBM binding z-score [17] | PBM binding z-score [18] | PBM binding z-score [19] | PBM binding z-score [20]
1 | ACAGACAGGTGAGTTAAGGTAACTCAGCTGGACG | 0.488 | -0.196 | -0.499 | -0.279 | -0.347 | 0.226 | 0.637 | 0.279 | 0.254 | 0.0651 | 0.272 | 0.601 | 0.0974 | 0.513 | 0.279 | 0.151 | -0.384 | 1.29 | -0.525 | 0.48
2 | CCGAGTAGGTTATGAGGCATTCAGGCAACGGTGA | -0.0177 | 0.0841 | -0.0523 | -0.158 | -0.156 | 1.02 | 1.3 | 2.22 | 0.331 | 1.44 | 2.79 | 2.1 | -0.794 | -0.318 | 0.571 | -0.101 | -0.42 | 0.567 | -0.00223 | 0.501
3 | GCTTGTAGATCAAAGTTAAGAAAGACTAAGCTAA | -0.479 | -0.533 | -0.585 | -0.487 | -0.917 | 1.18 | 2.55 | 4.31 | 2.13 | 4.45 | 0.918 | 0.871 | -0.419 | 0.433 | -0.72 | -0.462 | -0.397 | -0.522 | -0.688 | -0.479
4 | TCATATAGGTAAATGCTACGTGAAAGTCCGATCT | 0.931 | 0.681 | 0.145 | 0.726 | 0.254 | 0.91 | 0.924 | 2.02 | 3.64 | 2.58 | 3.82 | 2.01 | 1.39 | 1.49 | 0.811 | 0.667 | 0.362 | 0.641 | 0.913 | 0.222
5 | TCGAGTTGGTCACGGAGGTCACACACGACGGGTA | 3.27 | 3.24 | 1.8 | 3.05 | -0.188 | 3.87 | 3.18 | 3.36 | 1.82 | 2.63 | 0.979 | 2.98 | 0.179 | 0.0233 | 2.35 | 4.79 | 1.32 | 4.55 | 0.63 | 3.84
6 | CAAACTAGGTCAAGAGGTCAAATTCCGCTTCCCG | 7.41 | 6.59 | 7.45 | 6.01 | 2.95 | 6.83 | 9.67 | 8.42 | 7.02 | 8.9 | 7.98 | 8.45 | 2.67 | 2.22 | 6.39 | 6.47 | 2.4 | 7.61 | 2.96 | 5.63
7 | ATCTCTACGTAAAAGTTCAGTGAATCCCGAGGAT | 0.535 | 1.12 | 1.27 | 0.881 | 1.33 | 0.835 | 0.595 | 1.55 | 0.654 | 1.25 | -0.177 | 0.157 | 1.69 | 2.47 | 0.954 | 1.69 | 1.8 | 0.802 | 1.16 | 2.35
8 | TCTCGGCGGACACGAAAGGTCAGAGCTCGACATC | 1.93 | 3.18 | 2.3 | 2.79 | -0.427 | 2.94 | 0.571 | 1.69 | 1.42 | 1.53 | 1.12 | 0.541 | -0.347 | -0.845 | 1.83 | 3.15 | -0.247 | 3.71 | 0.345 | 3.56
9 | TCTAGCAGGCCAGAGGGTCCCTCAAGAGGTACGG | -1.21 | -0.594 | -0.832 | -1.08 | -1.75 | -0.293 | 0.254 | 1.14 | 1.15 | 0.873 | 0.4 | -0.351 | -0.654 | -1.83 | -0.97 | -0.673 | -1.06 | -0.482 | -1.2 | -0.136
10 | ATCTCTAGGTCAGACTCAGTTCAGTGAAGAACGC | 2.16 | 3.65 | 3.15 | 2.13 | 2 | 2.7 | 3.02 | 2.96 | 0.87 | 2.1 | 5.06 | 5.22 | 1.01 | 1.61 | 2.14 | 4.07 | 1.69 | 2.07 | 1.03 | 3.51
11 | GCGACTGGGGCATCAGCAGGCTACCATAACTTAA | -0.662 | -0.723 | -0.307 | -0.378 | -1.43 | 0.138 | 0.565 | 0.457 | -1.02 | -0.389 | 4.01 | 2.87 | -0.343 | -1.56 | -0.243 | -0.692 | -0.801 | -0.592 | -1.13 | 0.346
12 | CCTACTGAGCCATTCAGAGGTCATTGATCATATG | 2.84 | 4.67 | 6.83 | 3.88 | 1.24 | 3.63 | 0.797 | 1.84 | 0.239 | 1.39 | 0.787 | 1.12 | 0.0537 | 0.233 | 3.19 | 4.96 | 3.63 | 4.44 | 1.71 | 2.87
13 | AGAATGAGGTTGTACGTAGATCAGGGAAGAAAGT | -0.0554 | 0.156 | 0.00374 | 0.364 | 0.0497 | 0.574 | 0.188 | 0.124 | 0.21 | 0.207 | -0.0167 | 0.566 | 0.8 | 0.199 | 0.226 | 0.252 | 0.629 | 0.411 | 0.476 | 0.142
14 | CTCGAAAGGTCTGTTGAGGTGAGTATACGGATAA | 0.57 | -0.177 | -0.581 | -0.275 | -0.339 | 0.697 | -0.00878 | 0.182 | -0.0313 | 0.242 | -0.464 | 0.358 | 0.678 | 0.237 | 0.0956 | 0.48 | -0.39 | 1.61 | -0.325 | 1.47
